Results from PubChem BioAssay AID618 (Sanford-Burnham Center for Chemical Genomics, 2007).
In all, about 87,000 compounds went through this assay and about 540 (0.62%) were called active. No rule for the calls is given here. The full list was thinned out, with actives kept by preference. Results with a measured potency or affinity are listed apart.

Experiment: MT1-MMP gene expression reporter suppression – cell-based, luciferase reporter, luminescence (AID 618);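 also: actives suppress MT1-MMP promoter-driven transcription so potencies describe inhibitors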
Details: MT1-MMP promoter luciferase reporter cells

Compound | outcome
Cc1ccc(-c2nnc(-c3ccc(Br)cc3)o2)o1 | inactive
CNc1cc([N+](=O)[O-])ccc1N/C=C/C(=O)c1cccs1 | inactive
NC(=O)c1ccccc1N/C=C/C(=O)c1ccccc1 | active
CCOc1ccc(CCNC(=O)C(O)c2ccccc2)cc1 (stereo unspecified) | inactive
Cc1cccc(-c2noc(-c3ccc(F)cc3)n2)c1 | active
CC(=O)c1ccc(-c2nc3ccccc3n2C)o1 | inactive
O=C(NCc1ccco1)C(c1ccccc1)N(C(=O)Cc1cccs1)c1ccccc1 (stereo unspecified) | inactive
COCC(C)n1c(C)cc(C(=O)CSc2ccc(NC(C)=O)cc2)c1C (stereo unspecified) | inactive
O=C(CCCOc1ccccc1)N1CCN(c2ccccc2)CC1 | inactive
CCOC(=O)c1sc(Nc2ccccc2)nc1C | inactive
O=C(c1cccs1)N1CCN(S(=O)(=O)N2CCCCC2)CC1 | inactive
COCc1nnc(NC(=O)c2cc(Cl)ccc2OC)s1 | inactive
CCN(CC)c1ccc2cc(C(=O)Nc3ccccn3)c(=O)oc2c1 | inactive
CCOC(=O)c1[nH]c(C)c(C(=O)Nc2ccc(Cl)cc2)c1C | inactive
COc1ccc(C(=O)C(CN2CCOCC2)c2ccccc2)cc1F (stereo unspecified) | inactive
Cc1cc2ncn(CC(O)COC3CCCCC3)c2cc1C (stereo unspecified) | inactive
c1ccc(Cn2c(Nn3cnnc3)nc3ccccc32)cc1 | inactive
Cc1cc2nc(-c3ccc(NC(=O)C(C)C)cc3)oc2cc1C | inactive
Cn1c(SCc2cnc(-c3ccccc3)s2)nnc1C1COc2ccccc2O1 (stereo unspecified) | inactive
CCn1c(SCC(=O)N2CCN(c3ccc(F)cc3)CC2)nc2ccccc2c1=O | inactive
Cc1nn2cc(-c3ccc(-c4ccccc4)cc3)nc2s1 | active
CC(C)Cn1c(N)c(C(=O)COC(=O)c2cc(C(F)(F)F)nc3ccccc23)c(=O)n(C)c1=O | inactive
CCCOc1ccc2ccccc2c1/C=N/n1c(C)nnc1-n1nc(C)cc1C | active
O=c1[nH]nc(Cc2ccc(Cl)cc2)c2ccccc12 | inactive

Compound | outcome
O=C1CCC(=O)N1CCCCCc1nc(-c2ccccc2)no1 | inactive
Cc1cc(C(=O)CSc2nnnn2-c2ccccc2)c(C)n1CC1CCCO1 (stereo unspecified) | inactive
Cc1nnc2sc(-c3ccc(NC(=O)c4cccnc4)cc3)nn12 | inactive
Cc1nc2ccccc2n1CC(=O)OCC(=O)Nc1ccc2c(c1)OCCO2 | inactive
Cc1cc(C)c(C)c(OCC(=O)NCC2CCCO2)c1 (stereo unspecified) | inactive
COc1ccc(C2=Nc3cc(C)ccc3OC2)cc1 | inactive
c1ccc2c(c1)CCN(c1nc3cc4c(cc3s1)OCO4)C2 | inactive
O=c1cc(N2CCOCC2)[nH]c(=O)n1-c1ccc(Cl)cc1 | inactive
COc1ccc(/C=N\n2nnc3ccccc32)cc1 | active
COc1ccc(-c2nc(-c3ccccc3)no2)c(OC)c1 | active
CCCCN(C)C(=O)c1oc2ccc(S(=O)(=O)N3CCCCCC3)cc2c1C | inactive
COc1cc(C(=O)Nc2nc3ccccc3[nH]2)cc(OC)c1OC | inactive
O=C(Nc1ccc(N2CCOCC2)cc1)Nc1cnsn1 | inactive
CCOC(=O)c1c(C)cc(=O)oc1C | inactive
Cc1ccc(-c2csc3ncnc(NCCN4CCOCC4)c23)cc1 | inactive
CCCOc1ccccc1C1CC(=O)Nc2cc3c(cc21)OCCO3 (stereo unspecified) | inactive
Cc1c(C(=O)OC2CCC(C)CC2)[nH]c2c1C(=O)CCC2 (stereo unspecified) | inactive
O=C(O)c1cccc(COc2ccccc2Cl)c1 | active
CCOc1ccccc1NC(=O)C1CCCN(C(=O)NCc2ccccc2)C1 (stereo unspecified) | inactive
Cn1c(=O)c2c(nc(NCc3ccccc3)n2Cc2ccc(F)cc2)n(C)c1=O | inactive
CCn1ncc(Br)c1C(=O)Nc1ccc(F)cc1F | inactive
O=C(CN1C(=O)C2C3C=CC(C3)C2C1=O)N1CCc2ccccc2C1 (stereo unspecified) | inactive
CN(C)c1ccc(N/C=C/C(=O)c2ccc(F)cc2)cc1 | active
Cc1c(N/C=C/C(=O)c2ccc(Cl)cc2)c(=O)n(-c2ccccc2)n1C | inactive

Compound | outcome
CCN(CC)c1ccc2cc(C(=O)Nc3ccc(-n4cnnn4)c(OC)c3)c(=O)oc2c1 | inactive
COc1ccc(CNC(=O)c2ccc3c(c2)N(C)C(=O)CS3=O)cc1 (stereo unspecified) | inactive
OCCNc1nc(Nc2ccccc2)nc2ccccc12 | inactive
Nc1nonc1C(=Nc1ccccc1)NO | inactive
COc1ccc(-c2noc(-c3ccccc3-c3ccccc3)n2)cc1 | inactive
Cc1cc(NC(=O)COC(=O)[C@H](Cc2c[nH]c3ccccc23)NC(=O)c2ccc(F)cc2)no1 | inactive
COc1cc(/C=N/NC(=O)CCc2c(C)n[nH]c2C)ccc1O | inactive
O=C(c1ccccc1F)N1CCN(c2cccc(C(F)(F)F)c2)CC1 | inactive
Cc1c(C(N)=O)sc2nc(-c3ccccc3)cn12 | inactive
Cc1ccc(Nc2cc(C)nn2-c2nc(C)cc(C)n2)cc1 | inactive
COc1ccc(-n2c(Cc3cccn3C)nnc2SCC(=O)Nc2cccc(NC(C)=O)c2)cc1 | inactive
O=C(Cn1nc(-c2ccccc2F)ccc1=O)NCc1ccc2c(c1)OCO2 | inactive
COc1cc(C(=O)N/N=C\c2ccccc2)c([N+](=O)[O-])c(OC)c1OC | inactive
CSc1cc(-c2ccccc2)n(Cc2ccccc2Cl)c(=O)c1C#N | active
COc1ccc(C(=O)Nc2cccc(C)c2)cc1 | inactive
COC(=O)C(Cc1cnc(Cl)s1)(C(=O)OC)c1ccc([N+](=O)[O-])cc1 | inactive
O=C(Cn1cnc2c(nnn2Cc2ccc(F)cc2)c1=O)OCc1ccccc1 | inactive
COc1ccc(NC(=O)C(CC(C)C)NC(=O)c2ccccc2C)cn1 (stereo unspecified) | inactive
NS(=O)(=O)c1ccc(Nc2nc(-c3ccc4ccccc4c3)cs2)cc1 | inactive
Cc1nc(NC2=NCN(CCN3CCOCC3)CN2)nc2c(C)cccc12 | inactive
O=C(CSCc1c(Cl)cccc1Cl)Nc1nccs1 | inactive
O=C(CCN1C(=O)COc2ccccc21)NCc1cccnc1 | inactive
Oc1ccccc1-c1cc(-c2ccc3c(c2)OCCO3)n[nH]1 | active
